{"source": "PubChem BioAssay (NCATS)", "note": "Results filed as inconclusive are left out. A number with no mark means an inactive call. Calls of active or inactive are those of the source. Calls follow the shape of the dose curve; as a rule, active = well fitted inhibition curve with a large enough effect; inconclusive = small, poorly fitted or top-dose-only effect; inactive = no such curve, though single readings can be large or run the other way. Potency is read from the fitted curve at half-maximal effect."}
{"assay": "qHTS Screen of the MIPE 4.0 Collection Against Ewings Sarcoma (RDES) (AID 1259252); also: nearly all actives have a fitted effect of over 35% in size;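 as to viability (percent of control): 100% = DMSO-treated cells and 0% = medium-only wells without cells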", "settings": "RD-ES Ewing sarcoma viability, CellTiter-Glo, 48 h; series mostly up to 45.8 µM", "from_the_text": "There is a large unmet medical need for treatments for Ewing sarcoma, a pediatric sarcoma. We sought to identify compounds that inhibited Ewing sarcoma cells in vitro with the goal to then test promising drugs in two drug combinations in vitro to look for synergistic drug combinations. Promising combinations would then proceed to additional validation, including in vivo testing.\nUsing the NCATS developed oncology compound library called the Mechanism of Interrogation Plate (MIPE), four Ewing sarcoma cell lines were evaluated (TC32, TC71, RDES, EW8). Compounds, in a 12-point titration series, were incubated with cells for 48 hours and the read out was cell viability (CellTiter-Glo from Promega). These initial experiments were used to select appropriate concentrations of each single agent for subsequent two-drug matrix combinations such that the concentrations in the matrices would span both activity and non-activity.\nCells, in the log phase of growth, were seeded in 5 uL of RPMI plus 5% FBS, […] L-glutamine, 100 U/ml penicillin and 100 ug/ml streptomycin into 1536-well solid-bottom white tissue culture treated Greiner Bio One Plates (789173-F) using a MultiDrop Combi (Thermofisher Scientific) dispenser and a small sterile cassette. One column was media alone to be used as a :\"no cells\" control. The plates were then covered with sterilized stainless steel gasketed lids from Kalypsys. After allowing cells to attach for 4 hours, 23 nL of test compound or control (negative control DMSO and positive control 9.2 uM Bortezomib-final) were added from a 1536-well polypropylene compound source plate to each well using a 1536 head pin tool from Kalypsys. Cells were then incubated for 48 hours at 37C, 95% relative humidity and 5% CO2. After 48 hours, plates were removed from the incubator and 3 uL of CellTiter-Glo (Promega) was added using an Aurora Flying Reagent Dispenser Bioraptor. Plates were incubated at room temperature for 10 minutes prior to reading the luminescence on the Viewlux (PerkinElmer). The relative luciferase units are used to calculate the percent activity using the activity of DMSO in the cells and no cells columns for normalization of no inhibition and full inhibition respectively."}
{"smiles": "CC(C)C[C@H](NC(=O)CNC(=O)c1cc(Cl)ccc1Cl)B(O)O", "Potency": "0.264 µM (active)"}
{"smiles": "CCn1nnc2c(N3CCOCC3)nc(-c3ccc(NC(=O)Nc4ccc(C(=O)N5CCN(C)CC5)cc4)cc3)nc21", "Potency": "0.0148 µM (active)"}
{"smiles": "COc1ccc2c(OCc3nnc4ccc(-c5ccccc5)nn34)ccnc2c1", "Potency": "inactive"}
{"smiles": "Cc1[nH]c2ccccc2c1CCNCc1ccc(C=CC(=O)NO)cc1", "Potency": "0.0935 µM (active)"}
{"smiles": "COc1cc2c(NC3CCN(C(C)C)CC3)nc(C3CCCCC3)nc2cc1OCCCN1CCCC1", "Potency": "7.43 µM (active)"}
{"smiles": "O=c1[nH]c(=O)n(C2CCCO2)cc1F", "note": "(stereo not given)", "Potency": "inactive"}
{"smiles": "Cc1ccc(C(N)=O)cc1Nc1nccc(-c2cn(C(C)C)c3cnccc23)n1", "Potency": "14.8 µM (active)"}
{"smiles": "COc1cc(OC2CCN(C)CC2)ccc1Nc1ncc2c(n1)n(C1CCCC1)c(=O)n2C", "Potency": "9.35 µM (active)"}
{"smiles": "CN1CCN(c2cc(C(=O)Nc3ccc4c(c3)-c3c(c(C(N)=O)nn3-c3ccc(F)cc3)CC4)c(Cl)cn2)CC1", "Potency": "2.64 µM (active)"}
{"smiles": "CC[C@H](CO)Nc1nc(NCc2ccccc2)c2ncn(C(C)C)c2n1", "Potency": "16.6 µM (active)"}
{"smiles": "O=C(CCCCCCNC(=O)c1cnc(N(c2ccccc2)c2ccccc2)nc1)NO", "Potency": "5.9 µM (active)"}
{"smiles": "COc1cc(Nc2ncc(F)c(Nc3ccc4c(n3)N(COP(=O)(O)O)C(=O)C(C)(C)O4)n2)cc(OC)c1OC", "Potency": "11.8 µM (active)"}
{"smiles": "COC(=O)c1ccc2c(C(=Nc3ccc(N(C)C(=O)CN4CCN(C)CC4)cc3)c3ccccc3)c(O)[nH]c2c1", "Potency": "0.148 µM (active)"}
{"smiles": "O=C(O)c1ccc2c(c1)nc(Nc1cccc(Cl)c1)c1ccncc12", "Potency": "4.18 µM (active)"}
{"smiles": "C1=CCOCc2cc(ccc2OCCN2CCCC2)Nc2nccc(n2)-c2cccc(c2)OCC1", "Potency": "5.9 µM (active)"}
{"smiles": "N#Cc1c(O)c2c(-c3ccc(-c4ccccc4O)cc3)csc2[nH]c1=O", "Potency": "14.8 µM (active)"}
{"smiles": "CC(C)[C@H](C(=O)Nc1ccc(C(=O)NO)cc1)c1ccccc1", "Potency": "0.833 µM (active)"}
{"smiles": "C=CCn1c(=O)c2cnc(Nc3ccc(N4CCN(C)CC4)cc3)nc2n1-c1cccc(C(C)(C)O)n1", "Potency": "0.264 µM (active)"}
{"smiles": "COc1ccc(CC2c3cc(OC)c(OC)cc3CC[N+]2(C)CCC(=O)OCCCCCOC(=O)CC[N+]2(C)CCc3cc(OC)c(OC)cc3C2Cc2ccc(OC)c(OC)c2)cc1OC", "note": "(stereo not given)", "viability (percent of control)": "121% [at 5.15 µM]"}
{"smiles": "COc1ccc(CC2SC(=O)NC2=O)cc1C(=O)NCc1ccc(C(F)(F)F)cc1", "note": "(stereo not given)", "Potency": "inactive"}
{"smiles": "CCC(=C(c1ccccc1)c1ccc(OCCN(C)C)cc1)c1ccccc1", "Potency": "26.4 µM (active)"}
{"smiles": "O=C(C=Cc1cccnc1)NCCCCC1CCN(C(=O)c2ccccc2)CC1", "Potency": "0.0042 µM (active)"}
{"smiles": "Cc1cnc(-c2cnc(NCCNc3ccc(C#N)cn3)nc2-c2ccc(Cl)cc2Cl)[nH]1", "Potency": "8.33 µM (active)"}
{"smiles": "C[C@@H]1CN(CC(=O)Nc2ccc3c(c2)Cc2cccc(-c4cc(=O)cc(N5CCOCC5)o4)c2S3)C[C@H](C)O1", "Potency": "23.5 µM (active)"}
{"smiles": "CCCCc1nc2cc(C=CC(=O)NO)ccc2n1CCN(CC)CC", "Potency": "0.187 µM (active)"}
{"smiles": "COc1ccc(-n2nc(C(N)=O)c3c2C(=O)N(c2ccc(N4CCCCC4=O)cc2)CC3)cc1", "Potency": "inactive"}
{"smiles": "O=C(c1cncc(Br)c1)N1CCC(N2CCCC2)CC1", "Potency": "inactive"}
{"smiles": "O=c1c2ccccc2nc2n1CCc1c-2[nH]c2ccccc12", "Potency": "inactive"}
{"smiles": "Cc1[nH]nc2ccc(-c3cncc(OC[C@@H](N)Cc4ccccc4)c3)cc12", "Potency": "2.09 µM (active)"}
{"smiles": "CC(C)CC(=O)Nc1n[nH]c2c1CN(C(=O)C1CCN(C)CC1)C2(C)C", "Potency": "0.296 µM (active)"}
{"smiles": "COc1cc2c(Oc3ccc(NC(=O)C4(C(=O)Nc5ccc(F)cc5)CC4)cc3F)ccnc2cc1OCCCN1CCOCC1", "Potency": "16.6 µM (active)"}
{"smiles": "Nc1nccc(Oc2ccc(NC(=O)c3c[nH]cc(-c4ccc(F)cc4)c3=O)cc2F)c1Cl", "Potency": "1.66 µM (active)"}
{"smiles": "O=C(O)c1ccc2cc(-c3ccc(O)c(C45CC6CC(CC(C6)C4)C5)c3)ccc2c1", "Potency": "1.32 µM (active)"}
{"smiles": "CCCCOc1c(C(=O)c2c(F)cc(C)cc2F)cnc2n[nH]cc12", "Potency": "2.96 µM (active)"}
{"smiles": "C[C@]12CC[C@H](O)CC1=CCC1C2CC[C@]2(C)C(n3cnc4ccccc43)=CCC12", "note": "(stereo not given in full)", "Potency": "inactive"}
{"smiles": "Cc1cc(N2CCOCC2)cc2[nH]c(-c3c(NC[C@@H](O)c4cccc(Cl)c4)cc[nH]c3=O)nc12", "Potency": "0.118 µM (active)"}
{"smiles": "Cc1cc(Nc2cc(NC(=O)c3c(Cl)cccc3Cl)ccn2)nc(N)n1", "Potency": "0.332 µM (active)"}
{"smiles": "O=C(c1ccc(Nc2nccc(-c3cc4ccccc4s3)n2)cc1)N1CCC(N2CCCC2)CC1", "Potency": "18.7 µM (active)"}
{"smiles": "Nc1ncnc2c1c(-c1cccc(OCc3ccccc3)c1)cn2C1CC(CN2CCCC2)C1", "note": "(stereo not given)", "Potency": "23.5 µM (active)"}
{"smiles": "C=CC(=O)Nc1cc2c(Nc3ccc(F)c(Cl)c3)ncnc2cc1C#CC(C)(C)N1CCN(C)CC1", "Potency": "1.87 µM (active)"}
